Test results: PubChem BioAssay (Tox21)
Results filed as inconclusive are left out. Calls of active or inactive are those of the source. Unless noted, calls come from the whole dose curve.

Key:
[1] = Nuclear factor erythroid 2-related factor 2/antioxidant responsive element (Nrf2/ARE) small molecule agonists: qHTS cell viability counter screen in human keratinocytes (AID 1919968; active = well fitted curve in the direction sought with a large enough effect in the repeat runs; an effect the other way counts as inactive or inconclusive; note: nearly all actives have a fitted effect of over 55% in size; note: potency is the fitted concentration of half-maximal effect)
Method in brief: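 Parallel cytotoxicity read: KeratinoSens HaCaT cells, compound treatment 23 h, viability by CellTiter-Fluor fluorescence 1 h post-reagent.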

[2] = target: Gonadotropin-releasing hormone receptor (Homo sapiens) (UniProt P30968); test: Human gonadotropin-releasing hormone receptor (GnRHR) small molecule agonists, calcium flux assay in GnRHR-HEK293 cells (AID 1920063); note: nearly all actives have a fitted effect of over 35% in size
Method in brief: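 Calcium flux, agonist mode, human GnRHR stably integrated in HEK293; dye 1 h at 37 C before compound; Ex/Em=480/540 kinetic read, 3 min; 15 concentrations, triplicate.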

[3] = G protein-coupled receptor (GPCR) small molecule agonists, calcium flux assay: HEK293 wild type cell line counter screen (AID 1920065)
Method in brief: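 Non-specific calcium responders were flagged by adding DMSO-dissolved compounds to dye-loaded cells and reading 480/540 nm fluorescence each second for 3 min; ATP served as positive control.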

[4] = p53 small molecule agonists, cell-based qHTS assay with human liver microsomes: qHTS cell viability counter screen (AID 1963579); note: nearly all actives have a fitted effect of over 45% in size
Method in brief: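 p53RE-bla cells, 4,000/well, dosed 5 hours after plating, with human liver microsomes (0.5 mg/mL final) plus NADPH (0.5 mg/mL final), 16 hours at 37 C. Viability read as CellTiter-Glo luminescence after 30 min at room temperature.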

[5] = p53 small molecule agonists, cell-based qHTS assay with rat liver microsomes: qHTS cell viability counter screen (AID 1963580); note: nearly all actives have a fitted effect of over 45% in size
Method in brief: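 Cytotoxicity counter screen: intracellular ATP measured by CellTiter-Glo luminescence in the same wells as the beta-lactamase reporter read, on HCT-116 p53RE-bla cells exposed 16 h at 37 C to compounds with rat liver microsomes and NADPH, each 0.5 mg/mL final.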

[6] = p53 small molecule agonists, cell-based qHTS assay: qHTS cell viability counter screen (AID 1963581); note: nearly all actives have a fitted effect of over 45% in size
Method in brief: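 Multiplexed with the reporter read, a CellTiter-Glo step (30 min, room temperature) gauges ATP-based viability of HCT-116 p53RE-bla cells after 16 h compound incubation at 37 C.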

[7] = cAMP Responsive Elements (CRE) small molecule antagonists, cell-based qHTS assay (AID 1963591; active = well fitted inhibition curve with a large enough effect in the signal ratio in the repeat runs, not every such curve was filed as active; the % refers to the signal ratio)
Method in brief: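 Fluorescence intensity from cleaved LiveBLAzer B/G substrate (2 h, room temperature) quantified CRE-bla activity in HEK 293T cells exposed 3 h to compound with 0.25 uM final NKH477.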

[8] = target: Beta-2 adrenergic receptor (Homo sapiens) (UniProt P07550); test: Adrenergic beta2 receptor (ADRB2) small molecule antagonists, cell-based qHTS assay (AID 1963592); note: series mostly up to about 92 µM; nearly all actives have a fitted effect of over 50% in size
Method in brief: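 Assay format: CHO-ADRB2 cells, 18-20hr seeding at 37C/5% CO2, then compound plus 1nM isoproterenol agonist mix for 0.5hr RT. Homogeneous time-resolved fluorescence cAMP detection after 1hr, expressed as 665/615 nm ratio.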

[9] = target: Beta-2 adrenergic receptor (Homo sapiens) (UniProt P07550); test: Adrenergic beta2 receptor (ADRB2) small molecule agonists, cell-based qHTS assay (AID 1963593); note: potency is the fitted concentration of half-maximal effect;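 for activation: CHO cells stably overexpressing human ADRB2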
Method in brief: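 CHO cells stably over-expressing ADRB2 were plated overnight at 37C, then dosed with compounds plus a stimulation mix containing 100uM IBMX and 25uM Ro-20-1724 for 0.5hr at room temperature. cAMP was measured by HTRF competition, 1hr.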

[10] = target: D(2) dopamine receptor (Homo sapiens) (UniProt P14416); test: Dopamine D2 receptor (DRD2) small molecule agonists, cell-based qHTS assay (AID 1963594); note: nearly all actives have a fitted effect of over 35% in size
Method in brief: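 HEK293 cells stably expressing human DRD2, pre-treated with PDE inhibitor Ro20-1724 (0.1 mM final) and compound 10 min at room temperature, then stimulated with NKH477 (200nM […]) for 30 min. cAMP read by HTRF (665/620 nm).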

[11] = target: D(2) dopamine receptor (Homo sapiens) (UniProt P14416); test: Dopamine D2 receptor (DRD2) small molecule antagonists, cell-based qHTS assay (AID 1963595; active = well fitted inhibition curve with a large enough effect in the signal ratio in the repeat runs, with a control signal flat; the % refers to the signal ratio)
Method in brief: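 Antagonism was scored as restored cAMP in HEK293-DRD2 cells. These cells were stimulated with 200 nM NKH477 and 12 nM quinpirole for 30 min at room temperature, in the presence of 0.1 mM Ro20-1724.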

[12] = p53 small molecule agonists, cell-based qHTS assay with human liver microsomes (AID 1963577)
Method in brief: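 p53RE-bla cells, 4,000/well, compound added after 5 h, with human liver microsomes 0.5 mg/mL and NADPH 0.5 mg/mL final; 16 h at 37 C, then LiveBLAzer 2 h RT, fluorescence.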

[13] = p53 small molecule agonists, cell-based qHTS assay with rat liver microsomes (AID 1963578)
Method in brief: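 p53RE-bla cells, 4,000/well, pre-incubated 5 h, then given compounds plus rat liver microsomes (0.5 mg/mL final) and NADPH (0.5 mg/mL final). Incubation 16 h at 37 C; beta-lactamase reporter read by LiveBLAzer fluorescence after 2 h at room temperature.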

[14] = target: 5-hydroxytryptamine receptor 2A (Homo sapiens) (UniProt P28223); test: 5-hydroxytryptamine receptor 2A (HTR2A) small molecule agonists, cell-based qHTS assay (AID 1963587); note: nearly all actives have a fitted effect of over 30% in size; note: potency is the fitted concentration of half-maximal effect
Method in brief: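 CHO cells stably expressing human HTR2A, plated 18 h, loaded with calcium dye 1 h at 37 C. Agonist mode: compounds added and intracellular calcium fluorescence recorded kinetically for 2 min at 1 sec intervals.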

[15] = target: Muscarinic acetylcholine receptor M1 (Homo sapiens) (UniProt P11229); test: Cholinergic receptor muscarinic 1 (CHRM1) small molecule antagonists, cell-based qHTS assay (AID 1963588); note: nearly all actives have a fitted effect of over 40% in size
Method in brief: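 Compounds were tested at 15 concentrations in three independent runs. Dye-loaded CHRM1-CHO cells were exposed 5 min at room temperature before stimulation by acetylcholine added at 50nM. Intracellular calcium was read kinetically on FDSS for 3 min.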

[16] = target: Muscarinic acetylcholine receptor M1 (Homo sapiens) (UniProt P11229); test: Cholinergic receptor muscarinic 1 (CHRM1) small molecule agonists, cell-based qHTS assay (AID 1963589); note: nearly all actives have a fitted effect of over 35% in size
Method in brief: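 qHTS, 15-point titration, 3 independent runs: compounds pin-transferred onto dye-loaded CHRM1-CHO cells (human M1), calcium fluorescence followed every second to detect agonism.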

[17] = target: KiSS-1 receptor (Homo sapiens) (UniProt Q969F8); test: Human kisspeptin (KISS1R) small molecule agonists, calcium flux assay in KISS1R-HEK293 cells (AID 1920064; active = well fitted curve in the direction sought with a large enough effect in the repeat runs; an effect the other way counts as inactive or inconclusive)
Method in brief: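 Triplicate 15-concentration series were applied to dye-loaded human KISS1R HEK293 cells, and agonist-evoked calcium fluorescence was captured for 3 min.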

[18] = p53 small molecule agonists, cell-based qHTS assay (AID 1963582; active = well fitted activation curve with a large enough effect in the signal ratio in the repeat runs, not every such curve was filed as active; the % refers to the signal ratio)
Method in brief: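 Beta-lactamase reporter cells (p53RE-bla) treated with compounds for 16 h at 37 C; FRET substrate, 2 h, room temperature; fluorescence intensity.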

[19] = target: 5-hydroxytryptamine receptor 2A (Homo sapiens) (UniProt P28223); test: 5-hydroxytryptamine receptor 2A (HTR2A) small molecule antagonists, cell-based qHTS assay (AID 1963586); note: nearly all actives have a fitted effect of over 45% in size
Method in brief: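 CHO cells stably expressing human HTR2A were plated for 18 h at 37 C, then loaded with calcium dye for 1 h. Compounds were preincubated 5 min at room temperature before DOI (4 nM solution) was added. Kinetic fluorescence was read for 3 min.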

[20] = cAMP Responsive Elements (CRE) small molecule agonists, cell-based qHTS assay (AID 1963590)
Method in brief: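 Quantitative HTS for CRE agonists: HEK 293T CRE-bla cells, overnight plating, 3 h compound incubation at 37 C/5% CO2, then 2 h room-temperature LiveBLAzer B/G FRET substrate loading.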
% is set by controls: 0 for no effect and ±100 for the full control effect.

Chain of KiSS-1 receptor (Homo sapiens) (Q969F8 whole entry, looked up): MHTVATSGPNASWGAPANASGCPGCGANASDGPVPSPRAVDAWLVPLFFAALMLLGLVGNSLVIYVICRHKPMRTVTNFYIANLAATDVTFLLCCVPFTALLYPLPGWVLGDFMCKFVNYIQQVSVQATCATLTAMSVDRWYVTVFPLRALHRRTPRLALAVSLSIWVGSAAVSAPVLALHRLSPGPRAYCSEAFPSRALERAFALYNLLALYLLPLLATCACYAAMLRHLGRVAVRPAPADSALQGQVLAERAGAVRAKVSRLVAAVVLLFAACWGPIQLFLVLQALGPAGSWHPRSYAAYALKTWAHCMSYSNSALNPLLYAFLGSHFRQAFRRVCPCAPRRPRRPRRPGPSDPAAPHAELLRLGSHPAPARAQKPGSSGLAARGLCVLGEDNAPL
Chain of Gonadotropin-releasing hormone receptor (Homo sapiens) (P30968 whole entry, looked up): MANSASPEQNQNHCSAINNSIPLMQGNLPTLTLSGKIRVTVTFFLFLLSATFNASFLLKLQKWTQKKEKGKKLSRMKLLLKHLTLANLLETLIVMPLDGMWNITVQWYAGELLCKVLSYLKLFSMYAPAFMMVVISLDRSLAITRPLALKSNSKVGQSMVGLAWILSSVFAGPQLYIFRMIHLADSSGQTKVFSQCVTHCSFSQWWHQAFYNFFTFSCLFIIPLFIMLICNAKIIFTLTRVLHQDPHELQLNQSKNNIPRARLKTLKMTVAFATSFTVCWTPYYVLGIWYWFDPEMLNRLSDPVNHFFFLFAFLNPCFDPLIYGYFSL
Chain of Beta-2 adrenergic receptor (Homo sapiens) (P07550 whole entry, looked up): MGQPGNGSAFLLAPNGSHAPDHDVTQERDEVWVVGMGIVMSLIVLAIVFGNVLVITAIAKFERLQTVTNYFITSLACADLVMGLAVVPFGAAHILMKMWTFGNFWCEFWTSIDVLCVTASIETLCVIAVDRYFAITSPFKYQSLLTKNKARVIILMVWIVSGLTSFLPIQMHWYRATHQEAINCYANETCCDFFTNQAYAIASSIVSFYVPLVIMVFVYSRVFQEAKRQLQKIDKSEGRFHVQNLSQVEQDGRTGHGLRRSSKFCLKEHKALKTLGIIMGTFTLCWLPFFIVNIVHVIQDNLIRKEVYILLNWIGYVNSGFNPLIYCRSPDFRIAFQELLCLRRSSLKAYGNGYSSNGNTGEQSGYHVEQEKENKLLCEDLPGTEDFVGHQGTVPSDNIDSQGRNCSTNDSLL
Chain of 5-hydroxytryptamine receptor 2A (Homo sapiens) (P28223 whole entry, looked up): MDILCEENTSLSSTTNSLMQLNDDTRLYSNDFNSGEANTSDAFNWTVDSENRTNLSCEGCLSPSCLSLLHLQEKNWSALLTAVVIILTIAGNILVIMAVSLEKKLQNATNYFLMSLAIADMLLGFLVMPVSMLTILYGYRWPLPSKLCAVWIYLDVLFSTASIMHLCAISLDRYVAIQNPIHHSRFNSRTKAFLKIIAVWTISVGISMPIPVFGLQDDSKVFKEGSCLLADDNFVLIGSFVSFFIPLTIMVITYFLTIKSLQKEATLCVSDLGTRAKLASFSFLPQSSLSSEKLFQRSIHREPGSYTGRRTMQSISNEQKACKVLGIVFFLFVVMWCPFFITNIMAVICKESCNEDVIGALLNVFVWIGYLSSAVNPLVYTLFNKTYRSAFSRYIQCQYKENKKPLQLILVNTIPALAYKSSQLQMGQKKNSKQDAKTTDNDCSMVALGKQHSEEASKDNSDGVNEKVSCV
Chain of Muscarinic acetylcholine receptor M1 (Homo sapiens) (P11229 whole entry, looked up): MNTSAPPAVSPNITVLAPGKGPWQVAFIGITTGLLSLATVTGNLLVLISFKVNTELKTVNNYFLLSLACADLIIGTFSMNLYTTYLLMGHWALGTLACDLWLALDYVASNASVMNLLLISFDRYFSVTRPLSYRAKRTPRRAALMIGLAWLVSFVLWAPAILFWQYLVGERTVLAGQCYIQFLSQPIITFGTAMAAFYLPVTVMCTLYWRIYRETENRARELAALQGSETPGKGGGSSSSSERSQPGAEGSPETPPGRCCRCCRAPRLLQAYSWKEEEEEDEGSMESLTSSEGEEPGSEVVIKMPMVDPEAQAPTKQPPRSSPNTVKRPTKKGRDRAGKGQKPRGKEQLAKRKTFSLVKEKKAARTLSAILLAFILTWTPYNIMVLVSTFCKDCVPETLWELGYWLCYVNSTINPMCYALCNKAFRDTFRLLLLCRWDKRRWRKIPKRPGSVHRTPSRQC
Chain of D(2) dopamine receptor (Homo sapiens) (P14416 whole entry, looked up): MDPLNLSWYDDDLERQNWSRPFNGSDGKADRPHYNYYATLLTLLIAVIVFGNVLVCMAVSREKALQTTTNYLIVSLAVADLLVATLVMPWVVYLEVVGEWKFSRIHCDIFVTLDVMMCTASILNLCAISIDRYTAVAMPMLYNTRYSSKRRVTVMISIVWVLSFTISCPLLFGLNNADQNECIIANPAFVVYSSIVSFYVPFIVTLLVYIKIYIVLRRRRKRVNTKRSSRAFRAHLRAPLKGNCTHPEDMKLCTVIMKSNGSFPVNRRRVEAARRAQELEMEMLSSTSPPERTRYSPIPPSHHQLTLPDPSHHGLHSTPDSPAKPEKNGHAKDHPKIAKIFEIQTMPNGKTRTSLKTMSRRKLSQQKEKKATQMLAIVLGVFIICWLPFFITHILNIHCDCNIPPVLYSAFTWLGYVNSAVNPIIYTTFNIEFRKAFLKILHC

CC(=O)Nc1ccc2c(c1)Cc1ccccc1-2
inactive: Potency [1] | Potency [2] | Potency [3] | Potency [4] | Potency [5] | Potency [6] | Potency [7] | Potency [8] | Potency [9] | Potency [10] | Potency [11]

C[C@H](N)[C@H](O)c1ccc(O)c(O)c1
active: Potency [9] 7.5 µM
inactive: Potency [1] | Potency [3] | Potency [12] | Potency [13] | Potency [4] | Potency [5] | Potency [6] | Potency [14] | Potency [15] | Potency [16] | Potency [7] | Potency [10]

C[N+]1(CCF)[C@@H]2CC[C@H]1CC(OC(=O)C(O)(c1ccccc1)c1ccccc1)C2 (some centres undefined)
inactive: Potency [1] | Potency [17] | Potency [3] | Potency [4] | Potency [5] | Potency [6] | Potency [18] | Potency [19] | Potency [14] | Potency [20] | Potency [7] | Potency [8] | Potency [10] | Potency [11]

Cc1cccc(Cc2cnc[nH]2)c1C
inactive: Potency [1] | Potency [2] | Potency [3] | Potency [12] | Potency [4] | Potency [5] | Potency [6] | Potency [19] | Potency [14] | Potency [15] | Potency [16] | Potency [20] | Potency [8] | Potency [9] | Potency [11]

O=C1CCCCC1Cl (centres undefined)
inactive: Potency [1] | Potency [17] | Potency [3] | Potency [13] | Potency [4] | Potency [5] | Potency [6] | Potency [19] | Potency [14] | Potency [15] | Potency [16] | Potency [20] | Potency [8] | Potency [10] | Potency [11]

ClC(Cl)(Cl)Cl
inactive: Potency [1] | Potency [17] | Potency [3] | Potency [12] | Potency [13] | Potency [4] | Potency [5] | Potency [6] | Potency [18] | Potency [20] | Potency [7] | Potency [8] | Potency [10] | Potency [11]

CC(=O)[O-].CC(=O)[O-].O.O.[Cd+2]
inactive: Potency [17] | Potency [3] | Potency [4] | Potency [5] | Potency [19] | Potency [15] | Potency [16] | Potency [8] | Potency [9] | Potency [11]
active: Potency [1] 42.7 µM | Potency [14] 27.2 µM

ClSC(Cl)(Cl)Cl
inactive: Potency [1] | Potency [2] | Potency [3] | Potency [4] | Potency [5] | Potency [6] | Potency [19] | Potency [14] | Potency [15] | Potency [16] | Potency [20] | Potency [7] | Potency [8] | Potency [10] | Potency [11]

CCN(CC)C(C)C(=O)c1ccccc1 (centres undefined)
inactive: Potency [1] | Potency [17] | Potency [3] | Potency [5] | Potency [6] | Potency [14] | Potency [15] | Potency [16] | Potency [20] | Potency [8] | Potency [10] | Potency [11]

Clc1cc(C(Cl)(Cl)Cl)cnc1Cl
inactive: Potency [1] | Potency [2] | Potency [3] | Potency [13] | Potency [5] | Potency [6] | Potency [18] | Potency [19] | Potency [14] | Potency [15] | Potency [16] | Potency [20] | Potency [7] | Potency [8] | Potency [10] | Potency [11]

CC(=O)[O-].CC(=O)[O-].CC(=O)[O-].[Sb+3]
inactive: activity change, negative = cytotoxicity [1] 0.851% [at 3.27 µM] | activity change [2] 0.655% [at 2.04 µM, hits give high values] | activation [3] -0.454% [at 2.04 µM] | activity change, negative = cytotoxicity [4] 0.868% [at 2.33 µM] | activity change, negative = cytotoxicity [6] 11.8% [at 2.33 µM] | activity, negative = inhibition [19] 0.713% [at 2.12 µM] | activation [14] -0.125% [at 2.65 µM] | activity, negative = inhibition [15] 9.52% [at 2.17 µM] | activation [20] -0.0591% [at 3.27 µM] | activity change, negative = inhibition [7] -4.85% [at 3.27 µM] | activity change, negative = inhibition [8] -10.7% [at 3.27 µM] | activation [10] 0.942% [at 3.27 µM] | activity change, negative = inhibition [11] -1.4% [at 3.28 µM]

CN/C(=N\[N+](=O)[O-])NCC1CCOC1 (centres undefined)
inactive: Potency [1] | Potency [17] | Potency [3] | Potency [12] | Potency [13] | Potency [4] | Potency [5] | Potency [6] | Potency [18] | Potency [19] | Potency [14] | Potency [15] | Potency [16] | Potency [20] | Potency [7] | Potency [8] | Potency [9] | Potency [10] | Potency [11]
